# Measured values from the supplement of paper PMC8728848.
# Shown is part of a subset that was picked to be rich in the strongest signals.
# Assays:
# Assay in all cases: glycan array binding signal (z-score within array); higher = stronger binding
# Conditions in all cases: glycan notation: IUPAC condensed, linker removed
# GalNAc(b1-4)Gal(b1-4)Glc = biological target: GalNAc(b1-4)Gal(b1-4)Glc
# Summary of the method: (§1)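 Glycan array binding is given as a within-array Z-score, which can be read as non-binding when negative. The arrays, 3228 of them, came from the Consortium for Functional Glycomics database and were retained only where the protein sequence was available. Z-scores were averaged across arrays of the same protein sequence at different concentrations or buffers and across linkers.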
# GalNAc(b1-4)GlcNAc = biological target: GalNAc(b1-4)GlcNAc
# Summary of the method: as §1
# [1] = biological target: GalNAc(b1-4)GlcNAc(b1-3)GalNAc(b1-4)GlcNAc
# Summary of the method: as §1
# [2] = biological target: GlcNAc(b1-2)Man(a1-3)[GlcNAc(b1-2)Man(a1-6)]Man(b1-4)GlcNAc(b1-4)[Fuc(a1-6)]GlcNAc
# Summary of the method: as §1
# [3] = biological target: GlcNAc(b1-2)[GlcNAc(b1-6)]Man(a1-6)[GlcNAc(b1-2)Man(a1-3)]Man(b1-4)GlcNAc(b1-4)[Fuc(a1-6)]GlcNAc
# Summary of the method: as §1
# [4] = biological target: GlcNAc(b1-3)Gal(b1-4)GlcNAc(b1-2)[GlcNAc(b1-3)Gal(b1-4)GlcNAc(b1-6)]Man(a1-6)[GlcNAc(b1-3)Gal(b1-4)GlcNAc(b1-2)Man(a1-3)]Man(b1-4)GlcNAc(b1-4)GlcNAc
# Summary of the method: as §1
# [5] = biological target: GlcNAc(b1-3)Gal(b1-4)GlcNAc(b1-3)Gal(b1-4)GlcNAc(b1-2)Man(a1-3)[GlcNAc(b1-3)Gal(b1-4)GlcNAc(b1-3)Gal(b1-4)GlcNAc(b1-2)Man(a1-6)]Man(b1-4)GlcNAc(b1-4)GlcNAc
# Summary of the method: as §1
# [6] = biological target: GlcNAc(b1-3)Gal(b1-4)GlcNAc(b1-3)Gal(b1-4)GlcNAc(b1-3)Gal(b1-4)GlcNAc(b1-3)Gal(b1-4)GlcNAc(b1-2)[GlcNAc(b1-3)Gal(b1-4)GlcNAc(b1-3)Gal(b1-4)GlcNAc(b1-3)Gal(b1-4)GlcNAc(b1-3)Gal(b1-4)GlcNAc(b1-6)]Man(a1-6)[GlcNAc(b1-3)Gal(b1-4)GlcNAc(b1-3)Gal(b1-4)GlcNAc(b1-3)Gal(b1-4)GlcNAc(b1-3)Gal(b1-4)GlcNAc(b1-2)Man(a1-3)]Man(b1-4)GlcNAc(b1-4)[Fuc(a1-6)]GlcNAc
# Summary of the method: as §1
# GlcNAc(b1-6)GalNAc = biological target: GlcNAc(b1-6)GalNAc
# Summary of the method: as §1
# [7] = biological target: Neu5Ac(a2-3)Gal(b1-3)GlcNAc(b1-2)Man(a1-3)[Neu5Ac(a2-3)Gal(b1-3)GlcNAc(b1-2)Man(a1-6)]Man(b1-4)GlcNAc(b1-4)GlcNAc
# Summary of the method: as §1
# [8] = biological target: Neu5Ac(a2-3)Gal(b1-3)[Fuc(a1-4)]GlcNAc(b1-3)Gal(b1-3)[Fuc(a1-4)]GlcNAc
# Summary of the method: as §1
# [9] = biological target: Neu5Ac(a2-3)Gal(b1-4)GlcNAc(b1-2)Man(a1-3)[Neu5Ac(a2-3)Gal(b1-4)GlcNAc(b1-2)Man(a1-6)]Man(b1-4)GlcNAc(b1-4)[Fuc(a1-6)]GlcNAc
# Summary of the method: as §1
# [10] = biological target: Neu5Ac(a2-3)Gal(b1-4)GlcNAc(b1-2)[Neu5Ac(a2-3)Gal(b1-4)GlcNAc(b1-6)]Man(a1-6)[Neu5Ac(a2-3)Gal(b1-4)GlcNAc(b1-2)Man(a1-3)][GlcNAc(b1-4)]Man(b1-4)GlcNAc(b1-4)GlcNAc
# Summary of the method: as §1
# [11] = biological target: Neu5Ac(a2-3)Gal(b1-4)[Fuc(a1-3)]GlcNAc(b1-3)Gal
# Summary of the method: as §1
# [12] = biological target: Neu5Ac(a2-3)Gal(b1-4)[Fuc(a1-3)]GlcNAc6S
# Summary of the method: as §1
# [13] = biological target: Neu5Ac(a2-3)[GalNAc(b1-4)]Gal(b1-4)GlcNAc
# Summary of the method: as §1
# Neu5Ac(a2-6)Gal = biological target: Neu5Ac(a2-6)Gal
# Summary of the method: as §1
# [14] = biological target: Neu5Ac(a2-6)Gal(b1-4)GlcNAc(b1-2)Man(a1-3)[Neu5Ac(a2-3)Gal(b1-4)GlcNAc(b1-2)Man(a1-6)]Man(b1-4)GlcNAc(b1-4)GlcNAc
# Summary of the method: as §1
# [15] = biological target: Neu5Ac(a2-6)Gal(b1-4)GlcNAc(b1-2)Man(a1-6)[Gal(b1-4)GlcNAc(b1-2)Man(a1-3)]Man(b1-4)GlcNAc(b1-4)GlcNAc
# Summary of the method: as §1
# [16] = biological target: Neu5Ac(a2-6)Gal(b1-4)GlcNAc(b1-3)Gal(b1-4)GlcNAc(b1-3)Gal(b1-4)GlcNAc(b1-2)Man(a1-3)[Neu5Ac(a2-6)Gal(b1-4)GlcNAc(b1-3)Gal(b1-4)GlcNAc(b1-3)Gal(b1-4)GlcNAc(b1-2)Man(a1-6)]GalNAc
# Summary of the method: as §1
# [17] = biological target: Neu5Ac(a2-6)Gal(b1-4)GlcNAc(b1-6)GalNAc
# Summary of the method: as §1
# [18] = biological target: Neu5Ac(a2-8)Neu5Ac(a2-3)Gal(b1-3)GalNAc(b1-4)[Neu5Ac(a2-3)]Gal(b1-4)Glc
# Summary of the method: as §1
# [19] = biological target: Neu5Ac(a2-8)Neu5Ac(a2-3)Gal(b1-4)GlcNAc
# Summary of the method: as §1
# [20] = biological target: Neu5Ac(a2-8)Neu5Ac(a2-3)[Gal(b1-3)GalNAc(b1-4)]Gal(b1-4)Glc
# Summary of the method: as §1
# [21] = biological target: Neu5Gc(a2-3)Gal(b1-4)[Fuc(a1-3)]GlcNAc
# Summary of the method: as §1
# [22] = biological target: Neu5Gc(a2-8)Neu5Gc(a2-3)Gal(b1-4)GlcNAc(b1-3)Gal(b1-4)GlcNAc
# Summary of the method: as §1
binder,measurement,setting,value
"Erv46-EDTA (Saccharomyces cerevisiae), P39727 (protein) MKFLVNVALVFMVVYISYIYAAAPEHHHHHHDYDIPTTENLYFQGAMDSVVTRPQLVVDRDRHAKLELNMDVTFPSMPCDLVNLDIMDDSGEMQLDILDAGFTMSRLNSEGRPVGDATELHVGGNGDGTAPVNNDPNYCGPCYGAKDQSQNENLAQEEKVCCQDCDAVRSAYLEAGWAFFDGKNIEQCEREGYVSKINEHLNEGCRIKGSAQINRIQGNLHFAPGKPYQNAYGHFHDTSLYDKTSNLNFNHIINHLSFGKPIQSHSKLLGNDKRHGGAVVATSPLDGRQVFPDRNTHFHQFSYFAKIVPTRYEYLDNVVIETAQFSATFHSRPLAGGRDKDHPNTLHVRGGIPGMFVFFEMSPLKVINKEQ",glycan array binding signal (z-score),GalNAc(b1-4)Gal(b1-4)Glc,-0.674
same,glycan array binding signal (z-score),GalNAc(b1-4)GlcNAc,0.697
same,glycan array binding signal (z-score),[1],-0.443
same,glycan array binding signal (z-score),[2],6.37
same,glycan array binding signal (z-score),[3],1.14
same,glycan array binding signal (z-score),[4],2.9
same,glycan array binding signal (z-score),[5],3.36
same,glycan array binding signal (z-score),[6],0.589
same,glycan array binding signal (z-score),GlcNAc(b1-6)GalNAc,-0.565
same,glycan array binding signal (z-score),[7],1.06
same,glycan array binding signal (z-score),[8],-0.483
same,glycan array binding signal (z-score),[9],0.11
same,glycan array binding signal (z-score),[10],-0.335
same,glycan array binding signal (z-score),[11],-0.531
same,glycan array binding signal (z-score),[12],-0.585
same,glycan array binding signal (z-score),[13],0.122
same,glycan array binding signal (z-score),Neu5Ac(a2-6)Gal,-0.121
same,glycan array binding signal (z-score),[14],-0.318
same,glycan array binding signal (z-score),[15],-0.053
same,glycan array binding signal (z-score),[16],3.54
same,glycan array binding signal (z-score),[17],-0.855
same,glycan array binding signal (z-score),[18],-0.029
same,glycan array binding signal (z-score),[19],-0.501
same,glycan array binding signal (z-score),[20],-0.605
same,glycan array binding signal (z-score),[21],0.625
same,glycan array binding signal (z-score),[22],-0.449
